PubChem BioAssay (Tox21)
Results filed as inconclusive are left out. Activity calls are given as the source filed them. Unless noted, calls follow the shape of the dose curve; as a rule, active = well fitted curve in the direction sought with a large enough effect in the repeat runs; inconclusive = weak or mixed curves; inactive = no such curve, though single readings can be large; an effect the other way counts as inactive or inconclusive.

Legend:
[1] = qHTS assay to identify aromatase inhibitors - cell viability counter screen (AID 743084);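 also: cells stimulated with testosterone during compound exposure; nearly all actives have a fitted effect of over 55% in size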
[2] = qHTS assay to identify small molecule that activate the aryl hydrocarbon receptor (AhR) signaling pathway - cell viability counter screen (AID 743086);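 also: HepG2 liver cells carrying the AhR DRE luciferase reporter; series mostly up to about 70 µM; nearly all actives have a fitted effect of over 45% in size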
In short: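 HepG2-AhR-luc (HG2L7.5c1) cells, 4000/well, treated 24 h at 37 C with compound; viability measured as CellTiter-Fluor fluorescence after 30 min in the same wells as the luciferase read.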

[3] = target: Peroxisome proliferator-activated receptor gamma (Homo sapiens) (UniProt P37231); experiment: qHTS assay to identify small molecule agonists of the peroxisome proliferator-activated receptor gamma (PPARg) signaling pathway (AID 743094; active = well fitted activation curve with a large enough effect in the signal ratio in the repeat runs, not every such curve was filed as active; the % refers to the signal ratio)
Chain of Peroxisome proliferator-activated receptor gamma (Homo sapiens) (P37231 whole entry, looked up): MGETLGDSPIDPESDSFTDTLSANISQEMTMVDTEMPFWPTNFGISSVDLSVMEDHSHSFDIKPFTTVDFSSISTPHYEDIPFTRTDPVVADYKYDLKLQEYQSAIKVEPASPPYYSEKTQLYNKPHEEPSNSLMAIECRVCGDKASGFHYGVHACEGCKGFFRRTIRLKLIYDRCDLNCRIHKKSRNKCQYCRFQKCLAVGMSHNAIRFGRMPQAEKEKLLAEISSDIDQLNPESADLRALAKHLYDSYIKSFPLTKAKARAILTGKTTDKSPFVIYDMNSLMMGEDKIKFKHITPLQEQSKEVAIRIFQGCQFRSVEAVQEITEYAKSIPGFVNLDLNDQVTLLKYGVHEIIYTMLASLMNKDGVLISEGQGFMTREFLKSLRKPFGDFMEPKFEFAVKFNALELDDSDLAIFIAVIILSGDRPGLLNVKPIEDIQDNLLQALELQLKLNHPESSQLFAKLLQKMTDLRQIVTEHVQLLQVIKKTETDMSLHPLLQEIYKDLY
In short: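 Cell-based bla reporter, HEK293H background, PPARg-driven UAS. Pre-incubation 5 h, 37C, 5% CO2. Compound 17 h, 37C. Substrate 1 h RT; fluorescence.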

[4] = target: Peroxisome proliferator-activated receptor gamma (Homo sapiens) (UniProt P37231); experiment: qHTS assay to identify small molecule antagonists of the peroxisome proliferator-activated receptor gamma (PPARg) signaling pathway (AID 743191; calls by dose curve; also: series mostly up to about 63 µM; nearly all actives have a fitted effect of over 30% in size)
In short: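 GeneBLAzer PPARg UAS-bla HEK293H cells, 5 h post-plating, exposed to compounds 17 h at 37C. LiveBLAzer B/G FRET substrate added for 1 h at room temperature; beta-lactamase reporter read by fluorescence intensity.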

[5] = qHTS assay to identify small molecule antagonists of the peroxisome proliferator-activated receptor gamma (PPARg) signaling pathway - cell viability counter screen (AID 743194); also: nearly all actives have a fitted effect of over 55% in size
In short: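 Cytotoxicity counter screen in PPARg-bla HEK293H cells, same wells as reporter assay. Compounds plus 50 nM rosiglitazone (final) for 17 h at 37 C, then viability read by CellTiter-Glo luminescence.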

[6] = qHTS assay for small molecule agonists of the antioxidant response element (ARE) signaling pathway (AID 743202; active = well fitted activation curve with a large enough effect in the signal ratio in the repeat runs, not every such curve was filed as active; the % refers to the signal ratio; also: potency is read from the fitted curve at half-maximal effect)
In short: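 HepG2 ARE-bla reporter line, 2,000 cells/well; 5 h preincubation 37 C/5% CO2; compound (DMSO) 16 h 37 C; B/G FRET substrate 2 h RT; fluorescence intensity.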

[7] = qHTS assay for small molecule agonists of the antioxidant response element (ARE) signaling pathway - cell viability counter screen (AID 743203; calls by dose curve; also: nearly all actives have a fitted effect of over 55% in size)
In short: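 Measured in the same wells as the beta-lactamase ARE reporter, this read-out is CellTiter-Glo luminescence from HepG2 ARE-bla cells given compounds for 16 hrs.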

[8] = qHTS assay for small molecule activators of the heat shock response signaling pathway - cell viability counter screen (AID 743209); also: nearly all actives have a fitted effect of over 50% in size
In short: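 Same-well multiplex: after 2.5 h room-temperature incubation with LiveBLAzer B/G substrate and fluorescence reading, CellTiter-Glo reagent was added to HSE-bla HeLa cells that had received compound for 5 h at 37 C; luminescence read after 30 min.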

[9] = qHTS assay for small molecule activators of the heat shock response signaling pathway (AID 743210; active = well fitted activation curve with a large enough effect in the signal ratio in the repeat runs, with a control signal flat, not every such curve was filed as active; the % refers to the signal ratio; also: potency is read from the fitted curve at half-maximal effect;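 as to activation: HeLa cells with beta-lactamase reporter driven by heat shock elements; series mostly up to about 63 µM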)
In short: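 Beta-lactamase reporter read-out: FRET substrate fluorescence after 2.5 h at RT, following 5 h compound treatment at 37 C of HeLa cells carrying HSE-driven bla reporter; quantitative HTS format.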

[10] = target: Aryl hydrocarbon receptor (Homo sapiens) (UniProt P35869); experiment: qHTS assay to identify small molecule that activate the aryl hydrocarbon receptor (AhR) signaling pathway (AID 743085); also: nearly all actives have a fitted effect of over 15% in size; also: potency is read from the fitted curve at half-maximal effect;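 as to activation: HG2L7.5c1 human HepG2 liver cells with stably integrated DRE-driven firefly reporter; series mostly up to about 70 µM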
Chain of Aryl hydrocarbon receptor (Homo sapiens) (P35869 whole entry, looked up): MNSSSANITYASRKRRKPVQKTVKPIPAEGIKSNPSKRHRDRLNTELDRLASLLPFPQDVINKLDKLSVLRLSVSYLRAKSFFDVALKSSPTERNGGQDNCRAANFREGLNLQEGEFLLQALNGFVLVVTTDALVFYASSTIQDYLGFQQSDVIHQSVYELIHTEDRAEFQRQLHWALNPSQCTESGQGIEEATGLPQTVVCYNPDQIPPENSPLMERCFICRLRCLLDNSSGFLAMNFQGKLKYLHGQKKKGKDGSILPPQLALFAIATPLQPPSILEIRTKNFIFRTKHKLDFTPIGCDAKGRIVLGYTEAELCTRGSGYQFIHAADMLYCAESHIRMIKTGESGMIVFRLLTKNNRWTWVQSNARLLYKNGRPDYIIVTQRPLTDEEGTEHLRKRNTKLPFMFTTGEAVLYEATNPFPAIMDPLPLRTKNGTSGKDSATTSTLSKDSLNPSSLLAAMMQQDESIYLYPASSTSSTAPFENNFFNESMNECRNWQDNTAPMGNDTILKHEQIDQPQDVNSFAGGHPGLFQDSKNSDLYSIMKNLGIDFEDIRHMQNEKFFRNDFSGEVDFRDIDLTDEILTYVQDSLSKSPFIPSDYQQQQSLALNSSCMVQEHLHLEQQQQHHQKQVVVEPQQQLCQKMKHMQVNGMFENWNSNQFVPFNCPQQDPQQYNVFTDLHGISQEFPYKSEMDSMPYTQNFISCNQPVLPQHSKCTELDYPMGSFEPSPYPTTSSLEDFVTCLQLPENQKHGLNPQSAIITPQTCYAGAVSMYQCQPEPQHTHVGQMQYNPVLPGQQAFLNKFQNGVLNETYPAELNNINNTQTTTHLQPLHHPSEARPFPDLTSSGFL
In short: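 Compounds were tested in HepG2 hepatocellular carcinoma cells harbouring a stably integrated luciferase gene under control of 20 DREs. Increased reporter signal after 24 h treatment at 37C was taken as AhR activation.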

Measured: Potency

O=C(O)C(=O)Cc1c[nH]c2ccccc12
active: [6] 27.3 µM
not listed: [10]
inactive: all other assays above

O=CCCc1ccccc1
not listed: [3] | [4] | [6]
inactive: all other assays above

C[C@@H]1CN(c2c(F)c(N)c3c(=O)c(C(=O)O)cn(C4CC4)c3c2F)C[C@H](C)N1
not listed: [10]
inactive: all other assays above

CN(CC1(C)CCCO1)S(=O)(=O)c1ccc(Cl)c(S(N)(=O)=O)c1 (stereo not drawn)
not listed: [9] | [10]
inactive: all other assays above

Nc1cccc(S(=O)(=O)O)c1
not listed: [6] | [9] | [10]
inactive: all other assays above

COC(=O)c1ccc2cc(C(=O)OC)ccc2c1
not listed: [9] | [10]
inactive: all other assays above

NNS(=O)(=O)c1ccc(Oc2ccc(S(=O)(=O)NN)cc2)cc1
not listed: [6] | [10]
inactive: all other assays above

CN(CCCN1c2ccccc2CCc2ccccc21)CC(=O)c1ccc(Cl)cc1
inactive: [1] | [4] | [5] | [7]
active: [10] 29.8 µM

C1CCOC1
not listed: [3] | [4] | [6]
inactive: all other assays above

COc1ccc(Nc2ccc(OC)cc2)cc1
not listed: [4] | [10]
inactive: all other assays above

NC(=O)Cc1cccc(C(=O)c2ccccc2)c1N
not listed: [10]
inactive: all other assays above

CC1=C2[C@H](/C=C(\C)C(=O)O)CC[C@@H](C)[C@H]2CC1
inactive: [1] | [10] | [2] | [5] | [7] | [8]

CC(C)(C)c1ccc(OC(=O)c2ccccc2O)cc1
not listed: [10]
inactive: all other assays above

O=Cc1ccc(F)c(Br)c1
not listed: [9] | [10]
inactive: all other assays above

Nc1ccc(Oc2ccc(N)c(N)c2)cc1
active: [10] 1.54 µM
inactive: [1] | [5] | [7] | [8]

OCC(CBr)(CBr)CBr
inactive: [1] | [2] | [3] | [4] | [7] | [8]

CCCCNC(=S)NCCCC
active: [9] 23.6 µM
not listed: [2] | [3] | [6]
inactive: all other assays above

Cc1ccsc1C(=CCCN1CCC[C@@H](C(=O)O)C1)c1sccc1C
inactive: [1] | [10] | [2] | [5] | [7] | [8]

CN1CCN(c2c(F)cc3c(=O)c(C(=O)O)cn4c3c2SCC4)CC1
not listed: [4] | [10]
inactive: all other assays above

CN1CCN(C2=Nc3cc(F)ccc3Cc3ccccc32)CC1
not listed: [2] | [4] | [6]
inactive: all other assays above

CCC1(C)NC(=O)NC1=O (stereo not drawn)
not listed: [4] | [9] | [10]
inactive: all other assays above

O=c1oc2c(O)c(O)cc3c(=O)oc4c(O)c(O)cc1c4c23
not listed: [3] | [4] | [6]
inactive: all other assays above

CCCCNc1ccc(C(=O)OCCN(CC)CC)cc1
not listed: [6] | [9] | [10]
inactive: all other assays above
